# Screening data from PubChem BioAssay.
# Only some compounds are listed: those with a hit (about 19% of all), similar ones and a draw of the others.
# HT1080 IDH1KD tx – toxicity to HT-1080 IDH1 knockdown cells (counter line). Potency, µM (top dose mostly 46.1 µM), without a hit: top-dose activity, negative = toxicity, usual class: cytotoxic. actives 2% (n = 360,000). HT-1080 IDH1 knockdown viability, ATP luminescence, 48 h. AID 686971;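 also: potency is read from the fitted curve at half-maximal effect; 0% = DMSO wells and -100% = cell-free medium wells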
#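 Luminescent ATP read-out (CellTiter-Glo, 10 min at room temperature) after 48 h compound exposure at 37 °C gave viability of IDH1-knockdown HT-1080 cells. Activity was normalised to DMSO and cell-free wells, then fitted as concentration-response curves.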
# HT1080NT lethal – kills 2HG-producing HT-1080-NT fibrosarcoma cells. Potency, µM (titrated, usually from 46.1 µM), for the others: at the highest dose activity, negative = less viability, most hits filed as cytotoxic. actives 1.6% (n = 360,000). HT-1080-NT fibrosarcoma viability, CellTiter-Glo ATP luminescence, 48 h;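 also: NT is the 2HG producing partner of a matched IDH1 knockdown line; potency is read from the fitted curve at half-maximal effect; 0% = DMSO-treated cells and -100% = media-only wells without cells; nearly all actives have a fitted effect of over 55% in size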
#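 Read-out is CellTiter-Glo luminescence after 10 minutes at room temperature, following 48 hours' compound treatment of HT-1080-NT cells (750 cells/well, RPMI, 5% FBS, 37 degrees C).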
# IL-1B inflam inh – blocks inflammasome-driven IL-1 beta release; THP-1 LPS/ATP IL-1B secretion, AlphaLISA, 16 h; active compounds read low; activity change, % at 57.5 µM; actives 4.7% (n = 360,000); in the data active = activity change below about -50%; inconclusive = mostly about -30% to -49%
#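 Secreted IL-1B measured by AlphaLISA bead assay after 16 h compound exposure of THP-1 cells; compounds (final up to 57.5 uM) added 1 h before LPS (250 ng/mL) and ATP (1.25 mM) stimulation; lower signal means less secretion.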
# DT40 TDP1 CPT – growth inhibition of DT40 Tdp1-/-;hTDP1 cells with camptothecin (screen for TDP1 inhibitors); chicken DT40 Tdp1-/-;hTDP1 cells + 20 nM CPT, ATP luminescence, 48 h; Potency, µM (top dose mostly 46.2 µM), for the others: top-dose activity change, negative = growth inhibition, hits mostly inhibitors; actives 12% (n = 420,000); AID 686979; also: potency is read from the fitted curve at half-maximal effect; nearly all actives have a fitted effect of over 55% in size
#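 Chicken DT40 Tdp1-/- cells stably complemented with human TDP1 were seeded at 400 cells/well in medium containing 20 nM camptothecin, exposed to pin-transferred compounds, and grown at 37 °C for at least 48 hr. Viability was read as ATP luminescence.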
# DT40 TDP1 no CPT – qHTS for Inhibitors of human tyrosyl-DNA phosphodiesterase 1 (TDP1): qHTS in cells in absence of CPT. DT40 Tdp1-/- hTDP1 cells, no CPT, ATP luminescence, 48 h. actives 15% (n = 420,000). Potency, µM (highest dose often 46.2 µM), inactives show at the top dose activity change, negative = growth inhibition, most hits filed as inhibitors. AID 686978, 2013; also: potency is read from the fitted curve at half-maximal effect; nearly all actives have a fitted effect of over 55% in size
#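 Seeded 400 DT40-hTDP1 cells/well (vehicle DMSO, no 20 nM CPT); pinned compounds; ≥48 hr at 37 °C; CellTiter-Glo luminescence as viability measure.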
# Active calls of the source: *; ? = inconclusive; · = no result given. Unless noted, calls follow the shape of the dose curve; as a rule, active = well fitted curve in the direction sought with a large enough effect; inconclusive = small, poorly fitted or top-dose-only effect, or another doubt; inactive = no such curve, though single readings can be large; an effect the other way counts as inactive or inconclusive. Unless noted, % is scaled to controls: 0 for no effect and ±100 for the full control effect.
SMILES,HT1080 IDH1KD tx,HT1080NT lethal,IL-1B inflam inh,DT40 TDP1 CPT,DT40 TDP1 no CPT
O=C(Nc1ccc(-c2ccc3nncn3n2)cc1)C1CCCC1,-12%,17%,-25,?,?
CCC1CCCCN1C(=O)C1CC(c2cc(Cl)c(OC)cc2OC)=NO1 (stereo unspecified),-6%,-4%,-2,?,-16%
COc1ccccc1-c1cc2nc(-c3ccccc3)cc(N3CCN(C(=O)c4ccoc4)CC3)n2n1,-27%,-11%,10,9.2µM*,5.2µM*
CCOC(=O)c1c(-c2ccccc2)csc1NC(=O)CSc1ccccc1,17%,18%,3,-20%,?
CC(C)[C@H](NC(=O)[C@@H]1CSC2c3ccccc3C(=O)N21)C(=O)N1CCCCC1 (stereo partly specified),-3%,-3%,10,-14%,-1%
COc1ccccc1NC(=O)CSc1nc2c(oc3ccccc32)c(=O)n1-c1ccccc1F,·,·,·,13µM*,9.2µM*
CN(C)S(=O)(=O)c1cc(NC(=O)CN2CCN(c3ccccc3F)CC2)ccc1Cl,-4%,3%,0,?,21µM*
CCN(C(=O)CSc1nc2ccccc2n1Cc1ccccc1C#N)c1ccccc1,·,·,·,15µM*,13µM*
COC(=O)C(C)Oc1cc(OC(C)C(=O)OC)c2c(-c3ccccc3)cc(=O)oc2c1 (stereo unspecified),-5%,-5%,17,-10%,-18%
Cc1ccc2c(CNC3CCCCC3)c(C(=O)O)n(Cc3ccc(F)cc3)c2c1,·,·,·,-20%,?
CNc1oc(C)nc1S(=O)(=O)c1ccc(C)cc1,5%,-1%,10,-1%,-16%
CC(C)N1CCN(Cc2cc3ccccc3[nH]2)CC1CCO (stereo unspecified),7%,0%,-9,14%,-7%
Cc1ccc(OCCCCn2nnc3sc4c(c3c2=O)CCC(C)C4)cc1 (stereo unspecified),·,·,·,-14%,-9%
O=C(COC(=O)Cc1ccccc1[N+](=O)[O-])NCC1CCCCC1,7%,5%,0,5%,8%
O=C(NCc1ccc2c(c1)OCO2)C1CCC(CNS(=O)(=O)c2ccccc2)CC1 (stereo unspecified),-9%,-16%,-3,1%,-26%
CC1(c2ccc(OC(F)F)cc2)NC(=O)N(CC(=O)Nc2ccc3c(c2)OCO3)C1=O (stereo unspecified),?,?,37,16µM*,?
CCCCSc1nnc2c(n1)OC(c1ccc(Br)s1)Nc1ccccc1-2 (stereo unspecified),·,·,·,?,18µM*
O=C(CSc1ncnc2ccccc12)c1ccco1,-1%,-4%,-10,?,21µM*
Cc1cc2ccccc2c[n+]1C1CCCCC1,·,·,·,1.4µM*,0.71µM*
CC(C)(C)c1ccc(OCCC(=O)Nc2ccc(N3CCOCC3)cc2N2CCOCC2)cc1,?,?,-51*,16µM*,16µM*
O=C(CSc1nc2c([nH]c3ccccc32)c(=O)n1-c1cccc(C(F)(F)F)c1)N1CCc2ccccc21,·,·,·,7.3µM*,8.2µM*
COc1ccc2[nH]c3c(c2c1)CCNC3c1ccc([N+](=O)[O-])o1 (stereo unspecified),-2%,-1%,-15,9.2µM*,6.5µM*
Cc1cc(C)cc(NS(=O)(=O)CCCS(=O)(=O)Nc2cc(C)cc(C)c2)c1,21µM*,?,-81*,?,?
COC(=O)c1ccc(CNC(=O)C2CCC(=O)N(CCCc3ccccc3)C2)cc1 (stereo unspecified),-4%,-4%,0,13µM*,?
